The panel holds about 83,000 compounds, 20% with a hit somewhere; the sample as a whole holds those more often.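 Note: values are percent growth. 100 is the growth of untreated cells, values between 100 and 0 indicate rising inhibition; between -100 and 0 indicates cell death.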 Values without a mark were called inactive. Calls of active or inactive are those of the source. Rule for the calls: active = growth percent below 10; inactive = the rest.

Test systems include BT-549 breast; MDA-MB-435 melanoma; MCF7 breast; HCT-116 colon; HCC-2998 colon; KM12 colon.
Test in all cases: NCI-60 one-dose screen, 48 h (100 = growth as untreated, 0 = no growth, -100 = all killed)
Holding throughout (details): 10 µM unless noted

In the case of `C1=CC2=CC=C3C=CC=C4C(c5nc6c7ccccc7c7ccccc7c6[nH]5)=CC(=C1)C2C34` (stereo not given), the growth with BT-549 breast is 97.3%; with MDA-MB-435 melanoma, 99.9%; in the experiment on MCF7 breast it was 76.9%; in the experiment with HCT-116 colon it was 83.3%; in the experiment on HCC-2998 colon it was 111%; with KM12 colon, 86.5%.
As for `O=C(O)COc1ccc2c(=O)c3sc4c(=O)c5ccccc5c(=O)c4c3c(=O)c2c1`, the growth is -97% (active) in the experiment on BT-549 breast; -88.6% (active) in the experiment with MDA-MB-435 melanoma; -57% (active) in the experiment on MCF7 breast; 24.9% in the experiment with HCT-116 colon; -21.1% (active) in the experiment on HCC-2998 colon; 51.5% in the experiment on KM12 colon.
Consider `COc1cc2cc(c1Cl)N(C)C(=O)C[C@H](OC(=O)[C@H](C)N(C)C(=O)CCS)C[C@]1(C)O[C@H]1[C@H](C)[C@@H]1C[C@@](O)(NC(=O)O1)[C@H](OC)/C=C/C=C(\C)C2`, for which the growth in the experiment on BT-549 breast is 21.9%; in the experiment on MDA-MB-435 melanoma, -16.4% (active); in the experiment on MCF7 breast, 11.4%; in the experiment on HCT-116 colon, 2.39% (active); with HCC-2998 colon it was 8.58% (active).
With `[2H]c1cc2c(c([2H])c1F)/C(=C/c1[nH]c(C)c(C(=O)NCCN(CC)CC)c1C)C(=O)N2`, the growth in the experiment on BT-549 breast is 67.6%; in the experiment with MDA-MB-435 melanoma it was 34%; in the experiment with MCF7 breast, 38.5%; with HCT-116 colon, 34.1%; with HCC-2998 colon, 69.7%; in the experiment on KM12 colon, 1.85% (active).
As for `COc1ccccc1C(=O)/C=C/c1cc2cccc(OC)c2[nH]c1=O`, the growth with BT-549 breast is -3.55% (active); in the experiment with MDA-MB-435 melanoma, 6.42% (active); with MCF7 breast, 13.4%; in the experiment with HCT-116 colon it was -15% (active); in the experiment on HCC-2998 colon, -84.7% (active); in the experiment with KM12 colon, -49.1% (active).
With `COc1ccccc1N1CCN(CCCOc2ccc(C(=O)/C=C3/C(=O)Nc4ccccc43)cc2)CC1`, the growth is 68.1% in the experiment with BT-549 breast; 73% with MDA-MB-435 melanoma; 49.7% with MCF7 breast; 34.4% with HCT-116 colon; 60.2% in the experiment on HCC-2998 colon; 59.4% in the experiment with KM12 colon.
Take `C=C1C(=O)O[C@H]2[C@H]1CC/C(COC(=O)Nc1nc3ccccc3[nH]1)=C\CC[C@@]1(C)O[C@@H]21`: the growth in the experiment with BT-549 breast is 77.3%; in the experiment with MDA-MB-435 melanoma, 45.8%; with MCF7 breast, 20.1%; in the experiment on HCT-116 colon, 12%; with HCC-2998 colon, 102%; with KM12 colon, 94.9%.
For the compound `COc1ccc2c(c1)Oc1nc(N)c(C#N)c(N)c1C2Sc1ccc(O)cc1` (stereo not given), the growth with BT-549 breast is 92.4%; in the experiment with MDA-MB-435 melanoma it was 99.5%; in the experiment on MCF7 breast, 33.6%; in the experiment on HCT-116 colon, 89.6%; in the experiment with HCC-2998 colon, 98.5%; in the experiment on KM12 colon, 97.9%.
With `NS(=O)(=O)c1ccc(C2C3=C(CCCC3=O)OC3=C2C(=O)c2ccccc2C3=O)cc1` (stereo not given), the growth in the experiment with BT-549 breast is -99.8% (active); in the experiment on MDA-MB-435 melanoma, -93% (active); with MCF7 breast, -61.5% (active); in the experiment with HCT-116 colon, -73.6% (active); in the experiment on HCC-2998 colon it was -61.4% (active); in the experiment with KM12 colon, -29.1% (active).
On to `O=c1[nH]nc(-c2ccc(Br)cc2)c2sc(NC(=S)Nc3ccc(Cl)cc3)nc12`, for which the growth in the experiment on BT-549 breast is 92.6%; with MDA-MB-435 melanoma it was 104%; in the experiment with MCF7 breast it was 79.7%; in the experiment on HCT-116 colon, 96.8%; in the experiment with HCC-2998 colon, 97.6%; with KM12 colon, 99.3%.
Turning to `CCCCCCC/C=C/[C@H]1O[C@]23C(=O)C[C@@]4(C[C@@H](OC5OC(CO)C(O)C(O)C5O)C[C@@H]4[C@H]2C=C1C)OC3=O` (stereo not given in full), the growth is -0.665% (active) in the experiment on BT-549 breast; 3.95% (active) with MDA-MB-435 melanoma; 14.4% in the experiment with MCF7 breast; 1.7% (active) in the experiment on HCT-116 colon; 31.3% with HCC-2998 colon; 28.6% with KM12 colon.
On to `Sc1cccc2cccnc12`, for which the growth with BT-549 breast was 48.4%; in the experiment with MDA-MB-435 melanoma, 44.9%; with MCF7 breast, 26.8%; in the experiment on HCT-116 colon, 11.5%; in the experiment with HCC-2998 colon it was 40%; in the experiment with KM12 colon, 25.4%.
For `COc1cc2c(cc1OCCCOc1cc3c(cc1OC)C(=O)N1CC(F)(F)C[C@H]1C=N3)N=C[C@@H]1CC(F)(F)CN1C2=O`, the growth was -38.5% (active) in the experiment on BT-549 breast; -11.8% (active) with MDA-MB-435 melanoma; 13.8% in the experiment on MCF7 breast; 4.77% (active) in the experiment with HCT-116 colon; -7.61% (active) in the experiment on HCC-2998 colon; -18.5% (active) in the experiment on KM12 colon.
As to `COC(=O)c1ccc(NC(=O)CSc2nc(-c3ccc(F)cc3)nc3ccccc23)cc1`, the growth with BT-549 breast is 81.5%; in the experiment on MDA-MB-435 melanoma it was 68.1%; with MCF7 breast, 61.1%; in the experiment on HCT-116 colon, 49.8%; with HCC-2998 colon, 102%.
For `[2H]c1nc(Nc2ncc3cc(C(=O)N(C)C)n(C4CCCC4)c3n2)c([2H])c([2H])c1N1C([2H])([2H])C([2H])([2H])NC([2H])([2H])C1([2H])[2H]`, the growth is 89.4% in the experiment with BT-549 breast; 68.9% with MDA-MB-435 melanoma; 46.9% with MCF7 breast; 40.9% with HCT-116 colon; 77.5% in the experiment with HCC-2998 colon; 42.5% in the experiment with KM12 colon.
In the case of `C#C[C@@]1(O)[C@@H](CO)O[C@@H](n2cc(I)c3c(N)ncnc32)[C@@H]1O`, the growth in the experiment with BT-549 breast is -13.2% (active); in the experiment on MDA-MB-435 melanoma it was 14.6%; in the experiment on MCF7 breast it was 1.73% (active); in the experiment with HCT-116 colon, 0.762% (active); with HCC-2998 colon, -35.3% (active); with KM12 colon, 9.88% (active).
As for `Cc1cc(C)n(-c2nc(-c3cccs3)c(C#N)c(=O)[nH]2)n1`, the growth in the experiment with BT-549 breast is 83%; in the experiment on MDA-MB-435 melanoma, 95.2%; in the experiment with MCF7 breast it was 89.8%; in the experiment on HCT-116 colon, 85.1%; in the experiment on HCC-2998 colon, 96.7%; in the experiment with KM12 colon, 97.9%.
For the compound `COc1ccc(-c2nnc(N3CCN(C(=O)CN4CCN(c5ccc(OC)cc5)CC4)CC3)nc2-c2ccc(OC)cc2)cc1`, the growth is -81.8% (active) with BT-549 breast; -68.1% (active) with MDA-MB-435 melanoma; -69.8% (active) in the experiment with MCF7 breast; -41.1% (active) in the experiment with HCT-116 colon; 33.9% with HCC-2998 colon; -13.1% (active) in the experiment on KM12 colon.
Take `COc1ccc(-n2nc(C(=O)NCC(=O)O)nc2-c2ccccc2)cc1`: the growth in the experiment on BT-549 breast was 94.2%; with MDA-MB-435 melanoma, 111%; in the experiment with MCF7 breast, 98.2%; with HCT-116 colon, 101%; in the experiment on HCC-2998 colon, 118%; with KM12 colon it was 108%.
For `CCOCc1cc(C(C)(C)C)ccc1O`, the growth in the experiment on BT-549 breast was 104%; in the experiment on MDA-MB-435 melanoma it was 102%; in the experiment on MCF7 breast, 97.6%; in the experiment on HCT-116 colon it was 91.2%; in the experiment with KM12 colon it was 106%.
In the case of `COc1ccc2nc(-c3ccc(Cl)cc3)cc(C(=O)N3N=C(c4ccc(N)cc4)CC3c3ccccc3)c2c1` (stereo not given), the growth was 44% in the experiment on BT-549 breast; 4.25% (active) with MDA-MB-435 melanoma; 11.9% in the experiment with MCF7 breast; 34.8% with HCT-116 colon; 70.3% with HCC-2998 colon; 18.7% in the experiment with KM12 colon.
As for `N#Cc1ccc(C2C3=C(CCCC3=O)OC3=C2C(=O)c2ccccc2C3=O)cc1` (stereo not given), the growth was 91.9% with BT-549 breast; -77% (active) in the experiment on MDA-MB-435 melanoma; 0.491% (active) with MCF7 breast; 6.16% (active) in the experiment on HCT-116 colon; 104% with HCC-2998 colon; 89.8% in the experiment with KM12 colon.
Take `Nc1c(C(=O)Nc2ccccn2)sc2nc3c(cc12)CCCCC3`: the growth with BT-549 breast was 52.6%; in the experiment on MDA-MB-435 melanoma, -25.2% (active); with MCF7 breast it was 20.1%; with HCT-116 colon, 17.1%; in the experiment with HCC-2998 colon it was 30.7%; with KM12 colon, 18.8%.

(Values after PubChem BioAssay (NCI).)
